# Screening data as filed in PubChem BioAssay.
# NS1 inh – inhibitors of influenza NS1 protein function | 270,000 compounds, 0.4% hits | Potency, µM (doses to about 46.1 µM), for inactives: at the highest dose activity, positive = more growth; calls by dose curve; also: potency is read from the fitted curve at half-maximal effect; actives are rising curves; nearly all actives have a fitted effect of over 50% in size
#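 OD600 was taken as the measure of yeast growth restored by compound in an NS1-expressing S. cerevisiae strain. Cells had been washed out of glucose medium and diluted 1:100 into galactose -URA medium, pH 6.0.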
# Pf growth 48h – P. falciparum growth inhibition at 48 hours (one generation); 310,000 compounds, 5.9% hits; P. falciparum luciferase growth in erythrocytes, 48 h; Potency, µM (top dose mostly 28.7 µM), for inactives: at the top dose activity change, negative = inhibition, most hits filed as inhibitors; AID 504832; also: potency is read from the fitted curve at half-maximal effect; % is scaled to controls: 0 for no effect and ±100 for the full control effect
#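 Compounds are pin-transferred into medium, infected erythrocytes (2% hematocrit, 0.1% parasitemia final) are added, and plates sit one parasite generation at 37 C in 5% CO2. Detection reagent is then added and luminescence measured.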
# Pf growth 96h – inhibits malaria parasite growth, 96 h; Potency, µM (titrated, usually from 28.7 µM), without a hit: at the highest dose activity change, negative = inhibition, usual class: inhibitors; AID 504834; 320,000 compounds, 6.9% hits; P. falciparum luciferase reporter growth, 96 h; also: potency is read from the fitted curve at half-maximal effect; % is scaled to controls: 0 for no effect and ±100 for the full control effect
#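 Luminescence readout: decreased luciferase signal marks inhibited growth of reporter-expressing P. falciparum in infected red cells (2% hematocrit, 0.05% parasitemia final), exposed to compound two generations (96 h, 37 C, 5% CO2).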
# Shiga inhibitor – inhibitors of Shiga toxin in Vero cells; AID 2315; Vero cells, Shiga toxin protein synthesis inhibition reporter; 290,000 compounds, 9.2% hits; inhibition, % at 38.7 µM; in the data active = inhibition mostly above about 28%, no sharp cut-off; inactive = mostly below about 43%; also: 0% is about no effect
# FBPA Giardia inh – inhibitors of Giardia lamblia fructose-1,6-bisphosphate aldolase | A8B2U2 | Potency, µM (top dose mostly 59.6 µM), for inactives: at the highest dose activity, negative = inhibition, most hits filed as inhibitors | purified Giardia FBPA | AID 2451 | 290,000 compounds, 0.71% hits; also: potency is read from the fitted curve at half-maximal effect; % is scaled to controls: 0 for no effect and ±100 for the full control effect; nearly all actives have a fitted effect of over 55% in size
# Target sequence (A8B2U2 whole entry, looked up): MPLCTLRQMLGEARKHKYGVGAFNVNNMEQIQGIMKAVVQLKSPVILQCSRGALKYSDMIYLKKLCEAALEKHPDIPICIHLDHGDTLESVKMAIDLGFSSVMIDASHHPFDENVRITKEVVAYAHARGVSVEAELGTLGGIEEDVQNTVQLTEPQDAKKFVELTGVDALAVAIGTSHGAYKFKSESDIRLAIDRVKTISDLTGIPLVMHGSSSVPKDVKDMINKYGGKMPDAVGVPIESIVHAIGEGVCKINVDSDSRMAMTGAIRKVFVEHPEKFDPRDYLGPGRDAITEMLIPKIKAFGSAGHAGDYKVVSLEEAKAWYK
#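 40 nM FBPA preincubated 10 min at RT with compound (up to 57.5 uM final), then substrate plus GAPDH/TPI/NAD/arsenate coupling and diaphorase/resazurin added. Fluorescence read after 20 min at RT, 525/598 nm.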
# Cycloheximide cs – counter-screen for Shiga toxin inhibitors: cycloheximide protein synthesis inhibition | AID 2314 | cell reporter, cycloheximide protein synthesis inhibition counterscreen | max response, % | 300,000 compounds, 12% hits; in the data active = max response mostly above about 13%, no sharp cut-off; inactive = mostly below about 14%; also: read at 38.3 µM for the half of the compounds with a filed dose; 0% is about no effect
# An asterisk follows results filed as active; ? = inconclusive; · = not tested or not shown; [ ] = remark or other dose. Compounds with a hit are over-represented: about 21% of the library has one in this group of screens. Unless noted, calls follow the shape of the dose curve; as a rule, active = well fitted curve in the direction sought with a large enough effect; inconclusive = small, poorly fitted or top-dose-only effect, or another doubt; inactive = no such curve, though single readings can be large; an effect the other way counts as inactive or inconclusive.
SMILES,NS1 inh,Pf growth 48h,Pf growth 96h,Shiga inhibitor,FBPA Giardia inh,Cycloheximide cs
Cc1ccc(-c2nc(CS(=O)CC(=O)NCCCc3ccccc3)c(C)o2)cc1 (centres undefined),12.3%,1.9%,?,2.4,14.1%,22.0*
Cc1[nH]c2ccccc2c1C(=O)COC(=O)c1cccc(S(=O)(=O)N2CCCCC2)c1,-5.1%,?,?,1.0,-5.0%,-4.0
O=C(c1cc(-c2ccco2)on1)N1CCN(c2ccccc2)CC1,-29.0%,52.9%,?,17.4,1.2%,4.7
COC(=O)c1ccc(/C=C/c2ccc3cccc(OC)c3n2)cc1,-4.0%,8.9%,?,-9.3,-19.4%,-3.0
COC(=O)c1cc(NC(=O)C2COc3ccccc3O2)ccc1Cl (centres undefined),-62.8%,?,?,53.3*,-1.2%,20.5*
COC(=O)[C@@]1(Cc2ccccc2)[C@H]2c3cc(C(=O)N(C)C)n(Cc4cc(C)n(C)n4)c3C[C@H]2CN1C(=O)c1ccccc1,·,·,·,·,4.6%,·
CCOc1ccccc1NC(=O)/C=C/c1ccc(S(=O)(=O)N2CCOCC2)cc1,·,4.65µM*,4.65µM*,·,·,·
CC(=O)Nc1ccc(NC(=O)C2C3C=CC(C3)C2C(=O)O)cc1 (centres undefined),3.6%,5.7%,1.65µM*,-2.5,-11.3%,-3.3
CCCCc1nc2cc(C(=O)NC(C)c3cnn(C)c3)ccc2o1 (centres undefined),3.1%,155.8%,64.2%,66.4*,·,34.5*
Cc1ccc2nc(-c3ccc(NC(=O)CN4C(=O)c5ccccc5C4=O)cc3)sc2c1,18.3%,233.0%,-23.4%,108.4*,1.9%,75.3*
O=C(c1ccc(OC2CCN(Cc3cccc(OCCO)c3)CC2)cc1)N1CCCC1,3.4%,?,0.0%,-3.0,·,-3.8
COc1ccc(CNC(=O)N2CCN(c3ccccc3OC)CC2)cc1,-9.5%,26.4%,10.5%,-12.2,3.7%,-1.4
CCN(CC)c1ccc(C=C2C(=O)OC(c3ccccc3)OC2=O)cc1 (centres undefined),·,18.6%,-28.4%,40.4,-0.3%,15.6
Cc1noc2ncnc(Oc3ccc(Cl)cc3Cl)c12,-4.3%,-5.0%,-32.3%[5.75 µM],-6.0,2.2%,-2.9
CCC(C(=O)Nc1cc(F)ccc1F)n1nc(C)c2c(C)n(-c3ccc(C)cc3)nc2c1=O (centres undefined),1.6%,?,8.28µM*,1.6,8.6%,-2.0
CCCCCCCC1=CC2=CC(=O)C(C)(O)C(=O)C2=CN1CCCC (centres undefined),·,·,·,·,-15.4%[12.9 µM],·
NC(=S)Nc1ccc(Cl)cc1Cl,-0.4%,39.3%,73.0%,-6.2,-4.5%,-0.3
CCN1C/C(=C/c2cccc([N+](=O)[O-])c2)C(=O)/C(=C/c2cccc([N+](=O)[O-])c2)C1,-18.1%,1.65µM*,2.33µM*,1.4,-13.7%,-6.6
COc1ccc(NC(=S)NC(=O)Cc2ccccc2)cc1,-13.0%,-17.5%,3.3%,·,-3.1%,24.8*
O=C(Nc1ncc(Cc2ccccc2Cl)s1)c1ccc([N+](=O)[O-])cc1,6.3%,0.0%,?,-7.3,-9.7%,-1.5
COC(=O)C1=C(c2ccc(F)cc2OCc2ccccc2)C[C@@H]2CC[C@H]1N2C(=O)NC(C)C,·,9.28µM*,?,·,·,·
CNC(C)Cc1ccccc1Sc1ccc(O)cc1 (centres undefined),-2.7%,?,?,-14.7,0.7%,-0.7
Cc1ccc(S/C=C\C(=O)c2ccccc2)cc1,-3.8%,·,-25.4%,78.9*,-0.3%,44.0*
CCC(=O)Nc1ccc(C(=O)CN2C(=O)NC3(CCOc4ccccc43)C2=O)cc1 (centres undefined),·,?,-14.2%,·,·,·
O=C(CN1CCN(C(C(=O)Nc2ccc(Cl)cc2C(F)(F)F)c2ccccc2)CC1)NC1CC1 (centres undefined),·,3.29µM*,4.15µM*,·,·,·
SMILES,NS1 inh,Pf growth 48h,Pf growth 96h,Shiga inhibitor,FBPA Giardia inh,Cycloheximide cs
CC(C)(C)c1cc(CCC(=O)N2CCCC2)cc(C(C)(C)C)c1O,18.1%,1.3%,-31.3%,-18.3,·,-2.8
CCN1CCc2nc(NC(=O)C(c3ccccc3)c3ccccc3)sc2C1,3.5%,·,8.28µM*,-25.7,-9.4%,-1.9
COC(=O)C1=C(c2ccc(OCc3ccccc3)cc2)C[C@@H]2CC[C@H]1N2C(=O)NC1CCN(Cc2ccccc2)CC1,·,9.28µM*,?,·,·,·
Cc1cccc(C(=O)NCCNC(=O)c2cccc(C)c2)c1,3.4%,27.8%,-15.5%,-9.9,5.1%,-0.7
Oc1c(Br)cc(Br)cc1Oc1ccc(Br)cc1Br,-15.9%,?,14.7µM*,19.4,9.6%,-3.8
O=C(CN(CC1CCCO1)C(=O)c1nsc(Cl)c1Cl)NC1CCCC1 (centres undefined),1.8%,6.6%,?,54.6,4.4%,-4.4
Cc1cccc(N=C2NN=C(c3ccc4c(c3)OCCO4)CS2)c1,-3.2%,-82.6%,-81.8%,92.6*,1.7%,26.9*
O=C(O)c1cc(NC(=O)c2ccccc2F)cc(NC(=O)c2ccccc2F)c1,13.6%,19.6%,-14.0%,-11.9,2.8%,-2.1
COc1ccc(NC2=C(Cl)C(=O)N(CCc3ccccc3)C2=O)c(OC)c1,-3.6%,19.1%,46.9%,58.7*,-8.7%,73.0*
Cc1cc(/C=C2\SC(=S)NC2=O)c(C)n1-c1ccc(O)cc1,?,9.28µM*,410.4%,51.7*,8.3%,38.4*
COc1ccccc1NC(=O)Cc1noc(CN(C)Cc2cccs2)n1,-12.1%,-21.9%,5.86µM*,-6.8,2.9%,-4.4
COc1ccc(N/C=C/C(=O)c2ccc3c(c2)OCO3)cc1OC,-36.3%,60.9%,?,61.4*,-17.2%,67.1*
CC(C)Nc1nc(Cl)nc(NCCOc2ccccc2)n1,-1.8%,39.3%,0.0%,19.8,1.0%,18.5
O=C(c1cc(C2CC2)on1)N1CCCC(N2CCN(c3cccc(C(F)(F)F)c3)CC2)C1 (centres undefined),-22.3%,11.7µM*,0.2%,-2.4,·,-4.2
CCOC(=O)C1CCCN(C(=O)c2ccc(NC(=O)CC3SC(N4CCCC4)=NC3=O)cc2)C1 (centres undefined),·,10.4µM*,?,·,·,·
COc1ccc(/C=C/C(=O)c2ccc3c(c2)OCO3)c(OC)c1,-21.6%,192.0%,194.4%,60.9*,-3.6%,58.9*
CN(CC(=O)Nc1cccc2ccccc12)C(=O)c1ccc(F)cc1F,·,-18.4%,-12.0%,·,·,·
Cc1ccsc1/C=N/NC(=O)c1ccc2nc[nH]c2c1,7.5%,57.6%,41.2%,31.7*,-0.2%,20.6*
CCn1cc(C(=O)O)c(=O)c2cc(F)c(N3CCN[C@@H](C)C3)c(F)c21,·,-23.1%,?,·,-5.2%[21.7 µM],·
CC(=O)C1=C(C)NC(SCC(N)=O)=C(C#N)C1CC(C)C (centres undefined),·,6.8%,-10.9%,5.0,6.1%,-6.6
COc1ccc(CNC(=O)CN(C(=O)c2csnn2)c2cccc3ccccc23)cc1,9.7%,-6.1%,?,-3.9,8.7%,-2.7
CC(=O)OCC1(C)CN(c2ccccc2)N(C(=O)c2ccc(F)cc2)C1=O (centres undefined),·,-9.2%,4.4%,-1.9,1.7%,1.4
Cc1ccnc(N2C(=O)c3ccccc3C2=O)c1,1.2%,-14.0%[0.00184 µM],11.7µM*,-5.9,2.2%,-6.2
